Records with an inconclusive call do not appear. Calls of active or inactive are those of the source. Rule for the calls, unless noted: active = hit-call score of the fitted dose curve at least 0.9, where 1 is the maximum; inconclusive = response in the unintended direction; inactive = score below 0.9.
Experiments:
[1] = molecular target: Myc proto-oncogene protein (Homo sapiens) (UniProt P01106); assay: ATG_Myc_CIS: Attagene CIS-FACTORIAL HepG2 Assay for human Myelocytomatosis (Myc) Proto-Oncogene Transcription Factor (AID 2282990; active = hit-call score of the fitted dose curve at least 0.9, where 1 is the maximum; inactive = score below 0.9); conditions: HepG2, Attagene cis-reporter transcription factor activity; actives raise or lower the signal
Outline: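 Multiplexed cis-reporter transcription in HepG2 cells after 24 h chemical treatment. Reporter mRNA measured by RT-PCR and capillary electrophoresis fluorescence; activity fitted bidirectionally against DMSO control.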

[2] = ATG_NF_kB_CIS: Attagene CIS-FACTORIAL HepG2 Assay for human Nuclear Factor Kappa B (NF-kB) (AID 2282991; active = hit-call score of the fitted dose curve at least 0.9, where 1 is the maximum; inactive = score below 0.9); conditions: HepG2 Attagene cis-factorial NF-kB reporter mRNA; actives raise or lower the signal
Outline: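 HepG2 cells transiently transfected with multiplexed cis-element reporter units measuring endogenous transcription factor activity; reporter mRNA read 24 h after dosing by RT-PCR, fluorescent labelling, HpaI digestion and capillary electrophoresis. Bidirectional fit against DMSO baseline.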

[3] = ATG_NRF2_ARE_CIS: Attagene CIS-FACTORIAL HepG2 Assay for human Nuclear Factor Erythroid 2 Related Factor 2 (NFR2) response to Antioxidant Response Elements (ARE) (AID 2282992; active = hit-call score of the fitted dose curve at least 0.9, where 1 is the maximum; inactive = score below 0.9); conditions: HepG2 Attagene ARE/NRF2 reporter, transcription factor activity; actives raise or lower the signal
Outline: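 Multiplexed reporter mRNA profiling in HepG2 after a 24 h chemical exposure. Curves fitted in both directions relative to DMSO negative control.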

[4] = ATG_Oct_MLP_CIS: Attagene CIS-FACTORIAL HepG2 Assay for human Octamer-Binding Transcription Factor (Oct) (AID 2282993; active = hit-call score of the fitted dose curve at least 0.9, where 1 is the maximum; inactive = score below 0.9); conditions: HepG2 Attagene cis-factorial Oct reporter, mRNA; actives raise or lower the signal
Outline: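 Readout is reporter transcript level from RT-PCR with fluorescent primer extension and capillary electrophoresis, fitted in both directions against DMSO. Transfected HepG2 reporter units report endogenous factor activity after 24 h dosing.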

[5] = molecular target: human Peroxisome Proliferator-activated Receptor delta (PPARd), PPARD (gene 5467) (UniProt Q03181); assay: ATG_PPARd_TRANS: Attagene TRANS-FACTORIAL HepG2 Assay for human Peroxisome Proliferator-activated Receptor delta (PPARd) (AID 2283002)
Outline: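 Multiplexed trans-activation format: HepG2 liver cells expressing exogenous NR-Gal4 chimeras and GAL4-UAS reporters were exposed for 24 h. Reporter mRNA was detected by RT-PCR with capillary electrophoresis fluorescence; activity fitted as gain of signal relative to DMSO.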

[6] = molecular target: human Retinoic Acid Receptor beta (RARb), RARB (gene 5915) (UniProt P10826); assay: ATG_RARb_TRANS: Attagene TRANS-FACTORIAL HepG2 Assay for human Retinoic Acid Receptor beta (AID 2283004)
Outline: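 HepG2 cells were transiently transfected with GAL4-UAS reporter units that report activity of exogenous chimeric NR-Gal4 proteins, then exposed to compound for 24 h. Reporter mRNA was quantified by RT-PCR with capillary electrophoresis fluorescence, as gain of signal over DMSO.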

[7] = molecular target: Peroxisome proliferator-activated receptor gamma (Homo sapiens) (UniProt P37231); assay: ATG_PPARg_TRANS: Attagene TRANS-FACTORIAL HepG2 Assay for human Peroxisome Proliferator-activated Receptor-gamma (PPARg) (AID 2283007)
Outline: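 HepG2 cells transiently transfected with multiplexed GAL4-UAS reporter units and exogenous chimeric NR-Gal4 proteins; reporter mRNA quantified after 24 h compound exposure by RT-PCR, fluorescent labelling, HpaI digestion and capillary electrophoresis; gain-of-signal fitted versus DMSO baseline.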

[8] = molecular target: Nuclear receptor subfamily 1 group I member 2 (Homo sapiens) (UniProt O75469); assay: ATG_PXR_TRANS: Attagene TRANS-FACTORIAL HepG2 Assay for human Pregnane X Receptor (PXR) (AID 2283008)
Outline: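 Measures mRNA induction of a GAL4-UAS-driven reporter in human HepG2 cells transiently expressing PXR fused to Gal4, following 24 h treatment. DMSO served as negative control and baseline.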

[9] = molecular target: human Retinoic Acid Receptor gamma (RARg), RARG (gene 5916) (UniProt P13631); assay: ATG_RARg_TRANS: Attagene TRANS-FACTORIAL HepG2 Assay for human Retinoic Acid Receptor gamma (RARg) (AID 2283009)
Outline: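 HepG2, RARg-GAL4 TRANS system, 24 h exposure; reporter mRNA by RT-PCR + CE fluorescence; increase over DMSO.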

[10] = molecular target: human RAR-related Orphan Receptor beta (RORb), RORB (gene 6096) (UniProt Q92753); assay: ATG_RORb_TRANS: Attagene TRANS-FACTORIAL HepG2 Assay for human RAR-related Orphan Receptor beta (RORb) (AID 2283010)
Outline: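 In this TRANS-format test, human HepG2 cells express chimeric NR-Gal4 fusion proteins driving GAL4-UAS reporters. After 24 h dosing, reporter transcripts are measured by fluorescent RT-PCR/capillary electrophoresis, with DMSO as negative control.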

[11] = molecular target: Cellular tumor antigen p53 (Homo sapiens) (UniProt P04637); assay: ATG_p53_CIS: Attagene CIS-FACTORIAL HepG2 Assay for human p53 Transcription Factor (AID 2282994; active = hit-call score of the fitted dose curve at least 0.9, where 1 is the maximum; inactive = score below 0.9); conditions: HepG2 p53 cis-element reporter, Attagene mRNA; actives raise or lower the signal
Outline: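 Multiplexed reporter mRNA assay in human HepG2 liver cells; cis-regulated units report endogenous factor activity. Values come from bidirectional curve fitting against DMSO negative control after 24 h treatment.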

[12] = molecular target: human Peroxisome Proliferator-activated Receptor alpha (PPARa), PPARA (gene 5465) (UniProt Q07869); assay: ATG_PPARa_TRANS: Attagene TRANS-FACTORIAL HepG2 Assay for human Peroxisome Proliferator-activated Receptor alpha (PPARa) (AID 2283001)
Outline: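 HepG2 cells transiently transfected with multiplexed GAL4-UAS reporter units and chimeric NR-Gal4 constructs were dosed for 24 h. Reporter mRNA was measured by RT-PCR with fluorescent labelling and capillary electrophoresis; gain of signal fitted against DMSO.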

[13] = molecular target: Retinoic acid receptor alpha (Homo sapiens) (UniProt P10276); assay: ATG_RARa_TRANS: Attagene TRANS-FACTORIAL HepG2 Assay for human Retinoic Acid Receptor alpha (RARa) (AID 2283005)
Outline: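 HepG2 cells transiently transfected with multiple reporter units expressing chimeric RARα-GAL4 fusion, with GAL4-UAS-driven reporters. After 24 h compound exposure, reporter mRNA induction quantified by RT-PCR and capillary electrophoresis with fluorescent labeling; gain-of-signal fitted relative to DMSO control.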

[14] = molecular target: human RAR-related Orphan Receptor gamma (RORg), RORC (gene 6097) (UniProt P51449); assay: ATG_RORg_TRANS: Attagene TRANS-FACTORIAL HepG2 Assay for human RAR-related Orphan Receptor gamma (RORg) (AID 2283011)
Outline: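 HepG2 cells transiently transfected with GAL4-UAS reporter units and chimeric RORg-Gal4 construct; after 24 h chemical exposure, reporter mRNA measured by RT-PCR with fluorescent capillary electrophoresis, gain of signal fitted against DMSO.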

Measured: AC50

Sequence of Retinoic acid receptor alpha (Homo sapiens) (P10276 whole entry, looked up, the tested form may be a part): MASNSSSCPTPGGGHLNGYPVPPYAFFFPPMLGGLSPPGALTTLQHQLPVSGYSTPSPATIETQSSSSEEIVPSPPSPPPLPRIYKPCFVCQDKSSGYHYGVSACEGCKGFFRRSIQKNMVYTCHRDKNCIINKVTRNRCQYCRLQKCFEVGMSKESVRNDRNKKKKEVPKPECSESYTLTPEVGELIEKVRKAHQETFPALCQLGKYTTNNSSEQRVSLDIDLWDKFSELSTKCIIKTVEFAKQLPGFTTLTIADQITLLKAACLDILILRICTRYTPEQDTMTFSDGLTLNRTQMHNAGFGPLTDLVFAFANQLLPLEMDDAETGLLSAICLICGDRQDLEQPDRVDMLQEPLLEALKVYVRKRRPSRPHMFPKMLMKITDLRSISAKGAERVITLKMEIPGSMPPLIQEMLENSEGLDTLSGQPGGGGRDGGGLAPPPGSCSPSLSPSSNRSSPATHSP
Sequence of human Retinoic Acid Receptor gamma (RARg), RARG (gene 5916) (P13631 whole entry, looked up, the tested form may be a part): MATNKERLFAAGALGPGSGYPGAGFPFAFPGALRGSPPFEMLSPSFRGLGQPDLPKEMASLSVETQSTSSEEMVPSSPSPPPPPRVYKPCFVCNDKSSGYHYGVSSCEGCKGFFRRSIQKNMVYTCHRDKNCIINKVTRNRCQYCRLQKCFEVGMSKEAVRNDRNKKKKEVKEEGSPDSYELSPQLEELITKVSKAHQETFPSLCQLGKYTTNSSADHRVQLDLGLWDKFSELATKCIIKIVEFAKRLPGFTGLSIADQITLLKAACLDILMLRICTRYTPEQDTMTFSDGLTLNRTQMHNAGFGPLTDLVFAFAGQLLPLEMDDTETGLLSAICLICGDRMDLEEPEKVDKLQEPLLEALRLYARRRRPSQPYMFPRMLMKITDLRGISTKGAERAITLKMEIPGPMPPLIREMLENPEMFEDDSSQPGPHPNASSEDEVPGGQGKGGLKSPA
Sequence of Peroxisome proliferator-activated receptor gamma (Homo sapiens) (P37231 whole entry, looked up, the tested form may be a part): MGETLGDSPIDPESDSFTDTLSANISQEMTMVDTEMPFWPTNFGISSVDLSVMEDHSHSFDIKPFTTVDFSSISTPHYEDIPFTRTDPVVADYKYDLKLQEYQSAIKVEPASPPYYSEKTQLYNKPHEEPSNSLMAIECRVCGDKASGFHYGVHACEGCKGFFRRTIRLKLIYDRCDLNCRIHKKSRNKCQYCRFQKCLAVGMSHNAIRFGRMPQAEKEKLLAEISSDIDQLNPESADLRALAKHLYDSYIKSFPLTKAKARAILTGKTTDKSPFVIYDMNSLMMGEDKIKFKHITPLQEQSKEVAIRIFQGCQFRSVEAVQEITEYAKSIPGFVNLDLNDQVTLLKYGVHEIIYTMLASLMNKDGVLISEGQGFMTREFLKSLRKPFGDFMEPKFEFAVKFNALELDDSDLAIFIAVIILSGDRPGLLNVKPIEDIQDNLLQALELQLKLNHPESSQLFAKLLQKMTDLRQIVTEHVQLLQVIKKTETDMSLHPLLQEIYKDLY
Sequence of human RAR-related Orphan Receptor gamma (RORg), RORC (gene 6097) (P51449 whole entry, looked up, the tested form may be a part): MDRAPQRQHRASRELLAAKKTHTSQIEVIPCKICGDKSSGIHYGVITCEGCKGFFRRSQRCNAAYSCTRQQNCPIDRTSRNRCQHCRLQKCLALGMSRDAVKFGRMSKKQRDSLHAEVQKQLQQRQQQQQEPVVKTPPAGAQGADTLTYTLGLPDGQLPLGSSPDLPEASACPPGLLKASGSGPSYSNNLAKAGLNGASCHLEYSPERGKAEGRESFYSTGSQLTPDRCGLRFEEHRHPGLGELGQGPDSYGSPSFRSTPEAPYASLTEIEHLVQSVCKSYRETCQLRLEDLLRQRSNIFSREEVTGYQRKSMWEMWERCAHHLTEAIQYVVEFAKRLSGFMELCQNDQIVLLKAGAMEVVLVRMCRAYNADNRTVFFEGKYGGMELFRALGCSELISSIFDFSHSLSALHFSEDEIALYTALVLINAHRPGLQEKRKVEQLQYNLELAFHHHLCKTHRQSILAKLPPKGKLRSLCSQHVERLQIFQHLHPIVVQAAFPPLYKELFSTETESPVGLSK
Sequence of human Retinoic Acid Receptor beta (RARb), RARB (gene 5915) (P10826 whole entry, looked up, the tested form may be a part): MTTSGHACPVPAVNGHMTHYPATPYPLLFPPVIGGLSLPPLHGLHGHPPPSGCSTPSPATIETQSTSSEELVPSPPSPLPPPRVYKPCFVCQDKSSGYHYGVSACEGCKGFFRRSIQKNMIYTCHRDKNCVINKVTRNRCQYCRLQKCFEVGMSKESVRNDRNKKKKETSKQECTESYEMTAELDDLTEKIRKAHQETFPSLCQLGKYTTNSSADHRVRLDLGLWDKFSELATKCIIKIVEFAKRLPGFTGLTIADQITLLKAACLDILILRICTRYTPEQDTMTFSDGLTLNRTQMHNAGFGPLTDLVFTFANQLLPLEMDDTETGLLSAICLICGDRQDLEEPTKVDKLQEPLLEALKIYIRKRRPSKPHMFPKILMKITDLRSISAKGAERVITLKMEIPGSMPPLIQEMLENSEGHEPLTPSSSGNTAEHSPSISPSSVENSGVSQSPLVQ
Sequence of Cellular tumor antigen p53 (Homo sapiens) (P04637 whole entry, looked up): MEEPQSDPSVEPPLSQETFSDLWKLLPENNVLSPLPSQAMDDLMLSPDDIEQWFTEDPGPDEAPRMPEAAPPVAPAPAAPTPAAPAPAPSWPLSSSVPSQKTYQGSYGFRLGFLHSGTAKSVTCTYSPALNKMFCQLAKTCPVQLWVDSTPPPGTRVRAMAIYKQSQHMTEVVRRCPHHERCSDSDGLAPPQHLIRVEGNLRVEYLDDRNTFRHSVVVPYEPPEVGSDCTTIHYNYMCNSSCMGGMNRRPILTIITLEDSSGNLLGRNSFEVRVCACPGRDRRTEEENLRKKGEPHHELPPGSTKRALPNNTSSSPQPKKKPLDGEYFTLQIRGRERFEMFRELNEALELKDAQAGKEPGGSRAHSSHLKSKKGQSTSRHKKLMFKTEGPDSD
Sequence of human Peroxisome Proliferator-activated Receptor delta (PPARd), PPARD (gene 5467) (Q03181 whole entry, looked up, the tested form may be a part): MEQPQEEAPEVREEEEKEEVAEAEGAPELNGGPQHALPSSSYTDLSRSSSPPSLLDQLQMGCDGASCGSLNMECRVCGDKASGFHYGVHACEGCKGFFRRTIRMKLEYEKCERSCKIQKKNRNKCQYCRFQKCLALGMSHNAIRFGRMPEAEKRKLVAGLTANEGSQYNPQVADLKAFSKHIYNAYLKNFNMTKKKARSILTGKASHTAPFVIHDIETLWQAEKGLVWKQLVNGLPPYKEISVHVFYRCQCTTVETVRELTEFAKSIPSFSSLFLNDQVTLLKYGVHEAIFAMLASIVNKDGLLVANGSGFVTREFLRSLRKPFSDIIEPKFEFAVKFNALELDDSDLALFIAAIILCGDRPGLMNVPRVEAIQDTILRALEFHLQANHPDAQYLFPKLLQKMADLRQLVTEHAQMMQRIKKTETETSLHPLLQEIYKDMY
Sequence of Nuclear receptor subfamily 1 group I member 2 (Homo sapiens) (O75469 whole entry, looked up, the tested form may be a part): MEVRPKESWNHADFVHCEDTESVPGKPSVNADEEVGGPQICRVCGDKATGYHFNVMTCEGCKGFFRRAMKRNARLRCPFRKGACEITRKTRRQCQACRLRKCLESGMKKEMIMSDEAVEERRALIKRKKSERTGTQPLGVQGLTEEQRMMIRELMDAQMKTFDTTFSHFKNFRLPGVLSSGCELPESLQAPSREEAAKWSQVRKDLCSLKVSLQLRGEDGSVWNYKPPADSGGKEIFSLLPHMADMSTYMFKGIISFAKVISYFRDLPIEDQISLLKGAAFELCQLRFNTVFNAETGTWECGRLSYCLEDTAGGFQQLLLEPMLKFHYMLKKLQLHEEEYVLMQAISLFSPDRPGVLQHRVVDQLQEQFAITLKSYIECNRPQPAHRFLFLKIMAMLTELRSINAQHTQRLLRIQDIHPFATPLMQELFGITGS
Sequence of Myc proto-oncogene protein (Homo sapiens) (P01106 whole entry, looked up): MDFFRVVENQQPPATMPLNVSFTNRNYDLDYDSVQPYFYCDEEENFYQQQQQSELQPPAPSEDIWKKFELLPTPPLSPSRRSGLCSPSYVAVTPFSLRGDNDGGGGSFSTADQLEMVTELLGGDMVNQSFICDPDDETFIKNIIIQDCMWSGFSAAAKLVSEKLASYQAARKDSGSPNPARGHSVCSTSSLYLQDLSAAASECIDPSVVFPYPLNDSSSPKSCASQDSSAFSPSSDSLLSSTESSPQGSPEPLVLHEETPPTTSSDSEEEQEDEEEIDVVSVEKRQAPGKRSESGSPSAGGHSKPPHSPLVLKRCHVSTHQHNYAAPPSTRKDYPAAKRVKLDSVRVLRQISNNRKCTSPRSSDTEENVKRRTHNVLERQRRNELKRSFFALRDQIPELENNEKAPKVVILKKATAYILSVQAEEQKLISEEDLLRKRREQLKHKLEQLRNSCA
Sequence of human RAR-related Orphan Receptor beta (RORb), RORB (gene 6096) (Q92753 whole entry, looked up, the tested form may be a part): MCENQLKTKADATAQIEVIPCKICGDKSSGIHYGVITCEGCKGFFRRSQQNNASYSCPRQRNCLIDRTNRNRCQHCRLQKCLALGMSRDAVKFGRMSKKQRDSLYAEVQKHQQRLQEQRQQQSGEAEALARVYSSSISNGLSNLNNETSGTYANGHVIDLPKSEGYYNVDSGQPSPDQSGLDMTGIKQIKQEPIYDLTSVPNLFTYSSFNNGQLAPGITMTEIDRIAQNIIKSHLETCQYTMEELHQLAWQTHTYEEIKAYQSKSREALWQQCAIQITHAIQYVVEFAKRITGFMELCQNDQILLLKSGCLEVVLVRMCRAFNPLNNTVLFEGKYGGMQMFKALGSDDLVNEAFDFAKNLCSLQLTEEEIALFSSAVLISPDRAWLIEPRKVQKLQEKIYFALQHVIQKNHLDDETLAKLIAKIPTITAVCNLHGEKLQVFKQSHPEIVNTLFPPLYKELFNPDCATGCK

CC1=C(Br)C(=O)C(Br)=C/C1=C(/c1ccccc1S(=O)(=O)O)c1cc(Br)c(O)c(Br)c1C
active: [8] 29.6 µM
inactive: [1] | [2] | [3] | [4] | [5] | [6] | [7] | [9] | [10]

Cc1ccc(S(=O)(=O)Oc2ccc(N=Nc3ccc(-c4ccc(N=Nc5c(O)ccc6cc(S(=O)(=O)O)cc(S(=O)(=O)O)c56)c(C)c4)cc3C)cc2)cc1
active: [7] 18.3 µM
inactive: [1] | [2] | [3] | [11] | [12] | [5] | [6] | [8] | [9]

COC(C)(C)CCCC(C)CC=O (centres undefined)
inactive: [1] | [2] | [3] | [11] | [5] | [13] | [7] | [8]

C=CCOC(=O)CCCCCC
inactive: [1] | [2] | [3] | [4] | [5] | [7] | [8] | [14]

Oc1ccc2cc(SSc3ccc4cc(O)ccc4c3)ccc2c1
active: [3] 8.28 µM | [4] 39.9 µM | [7] 5.56 µM
inactive: [1] | [2] | [5] | [8]

CC(C)OCCO
inactive: [1] | [3] | [4] | [11] | [6] | [8] | [14]

C=CC(=O)OCCCC
inactive: [1] | [3] | [4] | [11] | [6] | [13] | [8] | [9]

CC/C=C\CCOC(=O)CC
inactive: [1] | [3] | [4] | [11] | [12] | [8]

CC1(C)O[C@@H]2C[C@H]3[C@@H]4CCC5=CC(=O)C=C[C@]5(C)[C@@]4(F)[C@@H](O)C[C@]3(C)[C@]2(C(=O)CO)O1
active: [8] 4.98 µM
inactive: [1] | [3] | [4] | [11] | [5] | [14]

CCCCC(CC)COC(C)=O (centres undefined)
inactive: [1] | [2] | [3] | [12] | [5] | [6] | [13] | [8] | [9] | [14]

COCCOCCOCCO
inactive: [1] | [3] | [4] | [11] | [12] | [10] | [14]

CN1CCOCC1
inactive: [1] | [3] | [4] | [11] | [6] | [13] | [9] | [10]

O=C1NC2NC(=O)NC2N1 (centres undefined)
inactive: [1] | [2] | [3] | [5] | [13] | [7] | [10] | [14]
